Where “and” joins values, the source holds several entries; their conditions need not be identical. Equal entries are not always repeated. Hit rate of the full screen: of about 5,500 compounds, about 2,000 (36%) were called active. Another 18% or so got no clear call; they are omitted. Cut-off read from the data, not from the text of the source: active = normalized growth mostly below about 0.91 (no sharp cut-off); inconclusive = no clear call, values can overlap the other calls; inactive = mostly above about 0.92. The list shows a part of the results.
Experiment: chemical genetic growth profiling, strain panel (AID 1159580);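 note: tested at 20 µM; growth read once vehicle control cultures reached saturation at 30 °C; 1 = growth at the plate median or of vehicle wells; lower values mean less growth of the strain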
Settings: S. cerevisiae deletion strains, growth OD

Measured: normalized growth

NC[C@@H]1O[C@H](O[C@@H]2[C@@H](CO)OC(O[C@@H]3[C@@H](O)[C@H](N)C[C@H](N)[C@H]3O[C@H]3O[C@H](CO)[C@@H](O)[C@H](O)[C@H]3N)[C@@H]2O)[C@H](N)[C@@H](O)[C@@H]1O (stereo partly drawn)
inactive: locus YAL021C, strain ccr4, hits give low values 0.996 | locus YAL026C, strain drs2, hits give low values 0.992 | locus YAL030W, strain snc1, hits give low values 0.995 | locus YBL061C, strain skt5, hits give low values 0.995 | locus YBR009C, strain hhf1, hits give low values 0.986 | locus YBR021W, strain FUR4, hits give low values 1.03 | locus YBR023C, strain chs3, hits give low values 0.999 | locus YBR171W, strain sec66, hits give low values 0.973 | locus YBR229C, strain ROT2, hits give low values 0.96 | locus YBR231C, strain swc5, hits give low values 0.992 | locus YBR279W, strain paf1, hits give low values 0.992 | locus YCL011C, strain gbp2, hits give low values 0.985 | locus YCL016C, strain dcc1, hits give low values 0.988 | locus YCL029C, strain bik1, hits give low values 1 | locus YCL061C, strain MRC1, hits give low values 0.953 | locus YCL069W, strain vba3, hits give low values 0.992 | locus YCR088W, strain abp1, hits give low values 0.997 | locus YDL005C, strain med2, hits give low values 0.992 | locus YDL035C, strain GPR1, hits give low values 0.996 | locus YDL040C, strain nat1, hits give low values 0.984 | locus YDL074C, strain BRE1, hits give low values 0.961 | locus YDL101C, strain DUN1, hits give low values 0.98 | locus YDL134C, strain PPH21, hits give low values 1.01 | locus YDL185W, strain tfp1, hits give low values 0.982 | locus YDL192W, strain arf1, hits give low values 0.991 | locus YDR001C, strain nth1, hits give low values 0.995 | locus YDR069C, strain doa4, hits give low values 0.994 | locus YDR101C, strain arx1, hits give low values 0.985 | locus YDR137W, strain rgp1, hits give low values 1.01 | locus YDR159W, strain sac3, hits give low values 0.966 | locus YDR162C, strain NBP2, hits give low values 0.998 | locus YDR195W, strain ref2 0.981 | locus YDR297W, strain sur2, hits give low values 0.992 | locus YDR318W, strain mcm21, hits give low values 1 | locus YDR334W, strain swr1, hits give low values 0.989 | locus YDR335W, strain msn5, hits give low values 0.998 | locus YDR388W, hits give low values 0.992 | locus YDR392W, strain spt3, hits give low values 0.974 | locus YDR502C, strain sam2, hits give low values 0.988 | locus YEL003W, strain gim4, hits give low values 0.986 | locus YEL037C, strain rad23, hits give low values 0.977 | locus YEL061C, strain CIN8 (second series), hits give low values 0.988 | locus YEL061C, strain CIN8, hits give low values 0.985 | locus YER015W, strain faa2, hits give low values 0.995 | locus YER016W, strain bim1, hits give low values 0.989 | locus YER110C, hits give low values 0.994 | locus YER111C, strain swi4, hits give low values 0.988 | locus YER155C, strain BEM2 (second series), hits give low values 0.985 | locus YER155C, strain BEM2, hits give low values 1 | locus YER167W, strain BCK2, hits give low values 1.01 | locus YFR010W, strain ubp6, hits give low values 0.996 | locus YGL078C, strain dbp3, hits give low values 0.995 | locus YGL086W, strain mad1, hits give low values 0.983 | locus YGL167C, strain pmr1, hits give low values 1 | locus YGL173C, strain kem1, hits give low values 0.984 | locus YGL227W, strain vid30, hits give low values 0.999 | locus YGL240W, strain doc1, hits give low values 0.991 | locus YGL248W, strain PDE1, hits give low values 0.969 | locus YGL253W, strain hxk2, hits give low values 0.988 | locus YGR078C, strain PAC10, hits give low values 0.968 | locus YGR135W, strain pre9, hits give low values 1.05 | locus YGR229C, strain SMI1, hits give low values 1 | locus YGR252W, strain gcn5, hits give low values 1.02 | locus YHR013C, strain ard1, hits give low values 0.988 | locus YHR027C, strain rpn1, hits give low values 0.999 | locus YHR030C, strain SLT2, hits give low values 1 and 0.966 | locus YHR079C, strain IRE1 (second series), hits give low values 0.993 | locus YHR079C, strain IRE1, hits give low values 0.974 | locus YHR094C, strain hxt1, hits give low values 0.997 | locus YHR129C, strain ARP1, hits give low values 1 | locus YHR142W, strain chs7, hits give low values 0.983 | locus YHR200W, strain rpn10, hits give low values 0.993 | locus YIL066C, strain RNR3, hits give low values 0.969 | locus YIL073C, strain SPO22, hits give low values 1.07 | locus YIL125W, strain kgd1, hits give low values 0.992 | locus YIR030C, strain dcg1, hits give low values 0.993 | locus YJL092W, strain hpr5, hits give low values 0.993 | locus YJL095W, strain BCK1 (second series), hits give low values 0.992 | locus YJL095W, strain BCK1, hits give low values 0.959 and 0.976 | locus YJL115W, strain asf1, hits give low values 0.984 | locus YJL129C, strain trk1, hits give low values 0.977 | locus YJL134W, strain LCB3, hits give low values 0.999 | locus YJL154C, strain vps35, hits give low values 0.987 | locus YJL164C, strain tpk1, hits give low values 0.948 | locus YJL166W, strain qcr8, hits give low values 0.986 | locus YJL168C, strain set2, hits give low values 0.987 | locus YJL187C, strain SWE1 (second series), hits give low values 0.954 | locus YJL187C, strain SWE1, hits give low values 0.992

Source: PubChem BioAssay AID1159580 (chemical genetic matrix, 2015)
